Measurements published in PubChem BioAssay AID1159580 (chemical genetic matrix, 2015).
Screen size: about 5,500 compounds; about 2,000 (36%) were called active. Another 18% or so got no clear call; they are omitted. Cut-off read from the data, not from the text of the source: active = normalized growth mostly below about 0.91 (no sharp cut-off); inconclusive = no clear call, values can overlap the other calls; inactive = mostly above about 0.92. The list shows a part of the results.

Test: chemical genetic growth profiling, strain panel (AID 1159580);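 note: tested at 20 µM; growth read once vehicle control cultures reached saturation at 30 °C; 1 = growth at the plate median or of vehicle wells; lower values mean less growth of the strain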
Conditions: S. cerevisiae deletion strains, growth OD
[1] = locus YAL021C, strain ccr4, stronger effect = lower value
[2] = locus YAL026C, strain drs2, stronger effect = lower value
[3] = locus YAL030W, strain snc1, stronger effect = lower value
[4] = locus YBL061C, strain skt5, stronger effect = lower value
[5] = locus YBR009C, strain hhf1, stronger effect = lower value
[6] = locus YBR023C, strain chs3, stronger effect = lower value
[7] = locus YBR171W, strain sec66, stronger effect = lower value
[8] = locus YBR231C, strain swc5, stronger effect = lower value
[9] = locus YBR279W, strain paf1, stronger effect = lower value
[10] = locus YCL011C, strain gbp2, stronger effect = lower value
[11] = locus YCL016C, strain dcc1, stronger effect = lower value
[12] = locus YCL069W, strain vba3, stronger effect = lower value
[13] = locus YCR088W, strain abp1, stronger effect = lower value
[14] = locus YDL005C, strain med2, stronger effect = lower value
[15] = locus YDL040C, strain nat1, stronger effect = lower value
[16] = locus YDR001C, strain nth1, stronger effect = lower value
[17] = locus YDR069C, strain doa4, stronger effect = lower value
[18] = locus YDR137W, strain rgp1, stronger effect = lower value
[19] = locus YDR159W, strain sac3, stronger effect = lower value
[20] = locus YDR297W, strain sur2, stronger effect = lower value
[21] = locus YDR334W, strain swr1, stronger effect = lower value
[22] = locus YDR335W, strain msn5, stronger effect = lower value
[23] = locus YDR392W, strain spt3, stronger effect = lower value
[24] = locus YEL003W, strain gim4, stronger effect = lower value
[25] = locus YEL037C, strain rad23, stronger effect = lower value
[26] = locus YEL061C, strain CIN8 (second series), stronger effect = lower value
[27] = locus YER015W, strain faa2, stronger effect = lower value
[28] = locus YER016W, strain bim1, stronger effect = lower value
[29] = locus YER111C, strain swi4, stronger effect = lower value
[30] = locus YER155C, strain BEM2 (second series), stronger effect = lower value
[31] = locus YFR010W, strain ubp6, stronger effect = lower value
[32] = locus YGL167C, strain pmr1, stronger effect = lower value
[33] = locus YGL173C, strain kem1, stronger effect = lower value
[34] = locus YGL227W, strain vid30, stronger effect = lower value
[35] = locus YGL240W, strain doc1, stronger effect = lower value
[36] = locus YGL253W, strain hxk2, stronger effect = lower value
[37] = locus YHR013C, strain ard1, stronger effect = lower value
[38] = locus YHR027C, strain rpn1, stronger effect = lower value
[39] = locus YHR030C, strain SLT2, stronger effect = lower value
[40] = locus YHR079C, strain IRE1, stronger effect = lower value
[41] = locus YHR142W, strain chs7, stronger effect = lower value
[42] = locus YJL092W, strain hpr5, stronger effect = lower value
[43] = locus YJL095W, strain BCK1 (second series), stronger effect = lower value
[44] = locus YJL095W, strain BCK1, stronger effect = lower value
[45] = locus YJL115W, strain asf1, stronger effect = lower value
[46] = locus YJL129C, strain trk1, stronger effect = lower value
[47] = locus YJL154C, strain vps35, stronger effect = lower value
[48] = locus YJL164C, strain tpk1, stronger effect = lower value
[49] = locus YJL166W, strain qcr8, stronger effect = lower value
[50] = locus YJR066W, strain TOR1, stronger effect = lower value
[51] = locus YKL160W, strain elf1, stronger effect = lower value
[52] = locus YKR026C, strain gcn3, stronger effect = lower value
[53] = locus YKR091W, strain srl3, stronger effect = lower value
[54] = locus YLL001W, strain dnm1, stronger effect = lower value
[55] = locus YLL026W, stronger effect = lower value
[56] = locus YLL041C, strain sdh2, stronger effect = lower value
[57] = locus YLR027C, strain aat2, stronger effect = lower value
[58] = locus YLR113W, strain HOG1, stronger effect = lower value
[59] = locus YLR221C, strain rsa3, stronger effect = lower value
[60] = locus YLR258W, strain gsy2, stronger effect = lower value
[61] = locus YLR262C, strain YPT6 (second series), stronger effect = lower value
[62] = locus YLR320W, strain mms22, stronger effect = lower value
[63] = locus YLR342W, strain FKS1, stronger effect = lower value
[64] = locus YLR357W, strain rsc2, stronger effect = lower value
[65] = locus YLR370C, strain arc18, stronger effect = lower value
[66] = locus YLR384C, strain iki3, stronger effect = lower value
[67] = locus YML120C, strain ndi1, stronger effect = lower value
[68] = locus YMR058W, strain fet3, stronger effect = lower value
[69] = locus YMR125W, strain sto1, stronger effect = lower value
[70] = locus YMR129W, stronger effect = lower value
[71] = locus YMR205C, strain PFK2, stronger effect = lower value
[72] = locus YMR231W, strain pep5, stronger effect = lower value
[73] = locus YNL071W, strain lat1, stronger effect = lower value
[74] = locus YNL183C, strain NPR1, stronger effect = lower value
[75] = locus YNL209W, strain ssb2, stronger effect = lower value
[76] = locus YNL248C, strain rpa49, stronger effect = lower value
[77] = locus YNL322C, strain KRE1 (second series), stronger effect = lower value
[78] = locus YNR049C, strain mso1, stronger effect = lower value
[79] = locus YOR001W, strain rrp6, stronger effect = lower value
[80] = locus YOR070C, strain gyp1, stronger effect = lower value
[81] = locus YOR080W, strain dia2, stronger effect = lower value
[82] = locus YOR083W, strain WHI5, stronger effect = lower value
[83] = locus YOR106W, strain vam3, stronger effect = lower value
[84] = locus YOR231W, strain MKK1, stronger effect = lower value
[85] = locus YOR265W, strain rbl2, stronger effect = lower value
[86] = locus YOR270C, strain vph1, stronger effect = lower value
[87] = locus YOR290C, strain snf2, stronger effect = lower value
[88] = locus YPL051W, strain arl3, stronger effect = lower value
[89] = locus YPL078C, strain atp4, stronger effect = lower value
[90] = locus YPL106C, strain sse1, stronger effect = lower value
[91] = locus YPL240C, strain hsp82, stronger effect = lower value
[92] = locus YPL256C, strain CLN2, stronger effect = lower value

Measured: normalized growth

Nc1ncn[nH]1
inactive: [1] 0.986 | [2] 1.02 | [3] 1.02 | [4] 1.02 | [5] 1.04 | [6] 1.02 | [7] 1.02 | [8] 1.02 | [9] 1.02 | [10] 1.02 | [11] 1.02 | locus YCL061C, strain MRC1, stronger effect = lower value 1.02 | [12] 1.02 | [13] 1.02 | [14] 1.02 | [15] 1.02 | [16] 1.02 | [17] 1.03 | [18] 1 | [19] 1.05 | locus YDR195W, strain ref2 1.01 | [20] 1.01 | [21] 1.02 | [22] 1.02 | [23] 0.966 | [24] 1.02 | [25] 1.02 | [26] 1.01 | [27] 1.02 | [28] 1.03 | [29] 1.02 | [30] 1.04 | [31] 1.02 | [32] 1.02 | [33] 1.02 | [34] 1.02 | [35] 1.05 | [36] 1.01 | [37] 1.01 | [38] 1.02 | [39] 0.995 | [40] 1 | [41] 0.97 | [42] 1.02 | [43] 1.02 | [44] 0.967 | [45] 1.02 | [46] 1 | [47] 1.02 | [48] 1 | [49] 1.01 | locus YJL187C, strain SWE1, stronger effect = lower value 1.02 | [50] 0.923 | [51] 0.974 | [52] 1.01 | [53] 1.02 | [54] 1.03 | [55] 1.01 | [56] 1.02 | [57] 1.01 | [58] 0.985 | [59] 0.995 | [60] 1.03 | [61] 1 | [62] 1.03 | [63] 1.01 | [64] 1.06 | [65] 1.01 | [66] 1 | [67] 0.997 | [68] 1.02 | [69] 1.05 | [70] 1.01 | [71] 1.05 | [72] 1.02 | [73] 1.01 | [74] 0.933 | [75] 1.01 | [76] 0.985 | [77] 1 | [78] 1.02 | [79] 1 | [80] 1.03 | [81] 1.02 | [82] 0.979 | [83] 0.987 | [84] 0.988 | [85] 1.01 | [86] 1.02 | [87] 0.982 | [88] 0.988 | [89] 0.982 | [90] 1.05 | [91] 1.02 | [92] 0.96

O=C(O)[C@@H]1CCN1
inactive: locus YAL040C, strain CLN3, stronger effect = lower value 1.01 | locus YDR363W, strain ESC2, stronger effect = lower value 0.998 | locus YER002W, strain NOP16, stronger effect = lower value 0.998 | locus YGR078C, strain PAC10, stronger effect = lower value 1.01 | locus YGR229C, strain SMI1, stronger effect = lower value 0.984 | locus YMR263W, strain SAP30, stronger effect = lower value 0.998 | locus YMR307W, strain GAS1, stronger effect = lower value 0.992 | locus YNL153C, strain GIM3, stronger effect = lower value 0.996 | locus YNL175C, strain NOP13, stronger effect = lower value 1.01 | locus YNL197C, strain WHI3, stronger effect = lower value 1.02 | locus YNL224C, strain SQS1, stronger effect = lower value 0.963 | locus YOR083W, strain WHI5 (second series), stronger effect = lower value 1 | locus YPL055C, strain LGE1, stronger effect = lower value 0.996 | locus YPL241C, strain CIN2, stronger effect = lower value 1.01

CCOC(=O)n1ccn(C)c1=S
inactive: [1] 0.987 | [2] 0.996 | [3] 0.994 | [4] 1.01 | [5] 0.946 | [6] 1.01 | [7] 0.98 | [8] 0.984 | [9] 1 | [10] 0.997 | [11] 1.03 | [12] 0.984 | [13] 0.99 | [14] 0.99 | [15] 0.985 | [16] 0.982 | [17] 0.994 | [18] 0.96 | [19] 0.881 | locus YDR195W, strain ref2 0.976 | [20] 1 | [21] 0.961 | [22] 1.01 | [23] 0.939 | [24] 0.972 | [25] 0.974 | [26] 0.966 | [27] 0.982 | [28] 1.06 | [29] 0.994 | [30] 0.961 | [31] 0.955 | [32] 0.97 | [33] 0.975 | [34] 0.985 | [35] 0.995 | [36] 0.998 | [37] 1.02 | [38] 0.997 | [39] 1.02 | [40] 1.01 | [41] 1.01 | [42] 0.987 | [43] 0.99 | [44] 1.01 | [45] 0.963 | [46] 0.974 | [47] 0.977 | [48] 0.979 | [49] 0.986 | [50] 0.988 | [51] 1.04 | [52] 0.97 | [53] 0.99 | [54] 0.951 | [55] 0.986 | [56] 0.988 | [57] 0.999 | [58] 0.999 | [59] 0.967 | [60] 1 | [61] 0.929 | [62] 0.931 | [63] 1.01 | [64] 0.99 | [65] 0.998 | [66] 0.981 | [67] 0.974 | [68] 0.991 | [69] 0.971 | [70] 0.979 | [71] 0.983 | [72] 0.988 | [73] 0.98 | [74] 0.971 | [75] 0.985 | [76] 1.04 | [77] 1.01 | [78] 0.999 | [79] 0.949 | [80] 1.01 | [81] 0.998 | [82] 1.01 | [83] 1.02 | [84] 1.02 | [85] 0.988 | [86] 1.02 | [87] 1.05 | [88] 1.06 | [89] 1.05 | [90] 1.04 | [91] 0.994 | [92] 0.98
